This note sets out measurements from PMC4336329 (PLoS ONE, 2015).

In all, about 310,000 compounds went through this assay and about 14,000 (4.5%) showed an effect of 50% or more. Effects have a minus sign here. The sample as a whole holds a higher share of strong results than the screen did.
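Further: peak tail current of the secondary pulse compared with the same well before compound.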

The target of the experiment is human ether-à-go-go-related gene (hERG) potassium channel (human, UniProt Q12809). As to the kind of experiment: primary screen, population patch clamp on CHO cells stably expressing hERG; higher = less effect of the substance.
human ether-à-go-go-related gene (hERG) potassium channel, sequence (Q12809 whole entry, looked up): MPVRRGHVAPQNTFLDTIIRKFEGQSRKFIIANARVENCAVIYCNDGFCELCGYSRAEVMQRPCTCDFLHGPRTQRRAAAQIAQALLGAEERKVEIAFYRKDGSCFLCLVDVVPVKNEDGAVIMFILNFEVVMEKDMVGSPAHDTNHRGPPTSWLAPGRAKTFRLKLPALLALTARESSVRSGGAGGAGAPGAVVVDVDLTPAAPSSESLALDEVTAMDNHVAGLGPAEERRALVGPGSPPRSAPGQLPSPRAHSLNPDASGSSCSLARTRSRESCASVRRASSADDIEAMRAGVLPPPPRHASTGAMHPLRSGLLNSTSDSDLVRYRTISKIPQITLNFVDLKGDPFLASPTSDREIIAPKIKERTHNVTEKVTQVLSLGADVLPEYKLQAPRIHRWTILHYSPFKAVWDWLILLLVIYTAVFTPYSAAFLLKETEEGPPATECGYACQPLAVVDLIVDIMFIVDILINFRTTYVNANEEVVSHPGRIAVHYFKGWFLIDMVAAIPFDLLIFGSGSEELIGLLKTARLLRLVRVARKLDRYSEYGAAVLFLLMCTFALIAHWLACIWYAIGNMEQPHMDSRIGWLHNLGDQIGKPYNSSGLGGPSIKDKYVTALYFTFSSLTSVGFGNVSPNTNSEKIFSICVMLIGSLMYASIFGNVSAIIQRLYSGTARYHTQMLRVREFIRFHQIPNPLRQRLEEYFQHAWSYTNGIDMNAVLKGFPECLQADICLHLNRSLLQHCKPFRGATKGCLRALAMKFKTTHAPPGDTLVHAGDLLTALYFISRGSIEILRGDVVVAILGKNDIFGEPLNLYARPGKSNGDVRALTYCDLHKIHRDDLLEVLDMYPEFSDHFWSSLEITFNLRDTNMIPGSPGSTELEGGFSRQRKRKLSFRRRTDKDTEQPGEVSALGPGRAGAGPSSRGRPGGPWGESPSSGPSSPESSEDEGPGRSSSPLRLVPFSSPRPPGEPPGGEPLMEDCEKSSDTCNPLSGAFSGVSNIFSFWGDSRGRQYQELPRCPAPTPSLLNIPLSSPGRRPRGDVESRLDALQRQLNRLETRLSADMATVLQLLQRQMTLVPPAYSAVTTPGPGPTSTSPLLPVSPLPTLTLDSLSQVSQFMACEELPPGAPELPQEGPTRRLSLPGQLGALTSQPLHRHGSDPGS
On to `Cc1cccc(N2CN=c3s/c(=C\c4ccccn4)c(=O)n3C2)c1`, for which the “hERG current change (%, negative = inhibition) at 10uM” value was -1.21%. To `CCOC(=O)C1CN(S(=O)(=O)c2ccccc2)c2cc(S(=O)(=O)CC)ccc2O1` (stereo not shown) belongs -23.3%; to `O=C(NC1CCCCC1)C(c1cccs1)N(Cc1cccs1)C(=O)c1cccs1` (stereo not shown), -12.2%.

`COc1ccc([C@H]2CC(=O)C=C(c3cc(C(F)(F)F)cc(C(F)(F)F)c3)C2)cc1`: the “hERG current change (%, negative = inhibition) at 10uM” value is recorded as 4.42%. To `CN(Cc1ccccc1Br)C(=O)CN1C(=O)NC2(CCCCCC2)C1=O` belongs -11.1%; to `CCOC(=O)c1nn(-c2ccccc2)c(=O)cc1OCC(=O)Nc1cc(C)ccc1OC`, -44%; to `CCOC(=O)C1(Cc2ccc(Cl)cc2)CCN(C(C)Cc2ccc(O)c(OC)c2)CC1` (stereo not shown), -70.8%. Take `COC(C(=O)Nc1ccnn1C1CCN(Cc2cnn(C(C)C)c2)CC1)c1ccccc1` (stereo not shown): the “hERG current change (%, negative = inhibition) at 10uM” value is -2.06%.

Consider `CCN(C(=O)COC(=O)CNC(=O)c1ccc(C)s1)c1ccccc1`, for which the “hERG current change (%, negative = inhibition) at 10uM” value is reported as 16.5%.

Regarding `c1ccc(-n2cccc2)c(N2CCCCC2)c1`, the “hERG current change (%, negative = inhibition) at 10uM” value is recorded as 3.76%. Under `O=C(NC1CN2CCC1CC2)c1cccc(Cl)c1` (stereo not shown) stands 3.72%; under `CSc1ccc(CN2CCN(Cc3ccccc3)C(CCO)C2)cc1` (stereo not shown), -56.8%.

With `CCSc1cc(C)nc2ncnn12`, the “hERG current change (%, negative = inhibition) at 10uM” value was -0.742%. To `Cc1ccc(-c2csc(N(CCCN(C)C)C(=O)c3ccco3)n2)cc1.Cl` belongs -74.8%; to `Cc1ccc(C(=O)NCc2ccco2)cc1S(=O)(=O)N1CCCCC1`, -18.6%. To `O=C(CSc1nncn1-c1ccccc1)Nc1ccc(N2CCOCC2)cc1` belongs 3%. In the case of `Cc1cc(Nc2ccc3c(c2)OCCO3)n2ncnc2n1`, the “hERG current change (%, negative = inhibition) at 10uM” value is listed as -42.7%. With `Cc1ccccc1Nc1nc(N2CCOCC2)nc(N2CCOCC2)n1.Cl`, the “hERG current change (%, negative = inhibition) at 10uM” value was 14%. Under `CCn1cc(C(=O)NCC2CCCO2)c(=O)c2cc(S(=O)(=O)N3CCCCC3)ccc21` (stereo not shown) stands -34%; under `COc1ccc(S(=O)(=O)N2CCCC(C(=O)O)C2)cc1Cl` (stereo not shown), 6.43%. Under `O=C1CS/C(=N/N=C/c2ccccc2)N1Cc1ccco1` stands 1.4%.

With `CC(C)N1CCN(Cc2nc3ccccc3s2)CC1CCO` (stereo not shown), the “hERG current change (%, negative = inhibition) at 10uM” value is listed as -37.6%. To `ClCC1NCC(c2ccccc2Cl)c2c1[nH]c1ccccc21` (stereo not shown) belongs 0.482%; to `O=C1[C@H]2CC3CCC2(O3)[C@@H]2OCCCN12` (stereo partly shown), 4.02%.

Take `Cc1oncc1-c1cn2ccccc2n1`: the “hERG current change (%, negative = inhibition) at 10uM” value was 6.61%. Under `Cc1ccc(C)c(Cn2c(=O)n(CCCC(=O)NCc3ccco3)c(=O)c3ccccc32)c1` stands 0.892%; under `Cl.N#Cc1cccc(C(c2nnnn2Cc2ccccc2)N2CCCC2)c1` (stereo not shown), -22.7%. In the case of `C#CCOCCOCCOCCNc1nc(N2CCN(C(=O)Cn3cc(CC(C)O)nn3)CC2)nc(N2CCN(C(=O)Cn3cc(CC(C)O)nn3)CC2)n1` (stereo not shown), the “hERG current change (%, negative = inhibition) at 10uM” value is -7.58%. To `O=C(C1=C[C@@H](c2coc3ccccc3c2=O)C[C@@H](OCc2ccc(CO)cc2)O1)N1CCCCCCC1` belongs -66.5%; to `O=C1C=C(/C=C/c2ccccc2)C[C@@H](c2ccc3c(c2)OCO3)C1`, 20%. Take `COCCCNC(=O)c1ccc(-n2nc(C(F)(F)F)cc2-c2cccs2)cc1`: the “hERG current change (%, negative = inhibition) at 10uM” value is -30.6%. To `CCN1CCN(C(=S)c2ccc(-c3ccccc3)cc2)CC1` belongs -15.4%; to `COc1ccccc1N1CCN(CC(=O)Nc2ccc(C)c(F)c2)CC1`, -23.1%; to `CCN(CC(=O)NCc1cccs1)C(=O)c1ccc(-c2cccc(C(F)(F)F)c2)o1`, -82.3%. Under `CN1CCN(C(c2cc3cc4c(cc3[nH]c2=O)OCCO4)c2nnnn2C2CCCC2)CC1` (stereo not shown) stands -9.91%.

As to `CCN(CC)CCCNC(=O)c1cn(CCOC)c(=O)c2c1c1ccccc1n2C`, the “hERG current change (%, negative = inhibition) at 10uM” value is -0.445%. To `COC(=O)CCC(C)N1CCC(Oc2ccc(C(=O)N3CCCC3)cc2)CC1` (stereo not shown) belongs -11%. As to `COc1ccc(Cl)cc1C(=O)N1CCC2(CC1)CC(=O)c1ccccc1O2`, the “hERG current change (%, negative = inhibition) at 10uM” value is recorded as -80.5%. Under `COc1ccccc1CN1C[C@@H]2C[C@@H](c3cccc(C)c3)N3CCC[C@@]23C1=O` stands -37%; under `O=C(CO/N=C/c1ccc(OC(F)F)cc1)NC1CCCCC1`, -8.59%. Under `COc1ccc(OCC(=O)N/N=C(\C)CC(=O)Nc2ccc(OC)cc2[N+](=O)[O-])cc1` stands -93.8%; under `COc1ccc(C(CNC(=O)c2cccc(S(=O)(=O)N(C)c3ccccc3)c2)N2CCCC2)cc1` (stereo not shown), -60.2%; under `COc1ccc(N2CCN(c3c(S(=O)(=O)c4ccccc4)cnc4ccc(OC)cc34)CC2)cc1`, -17.7%.

Take `Cc1oc2c(C)c3oc(=O)c(CCC(=O)N4C[C@H]5C[C@@H](C4)c4cccc(=O)n4C5)c(C)c3cc2c1C`: the “hERG current change (%, negative = inhibition) at 10uM” value is -51.7%. `Cc1cccc(NC(=S)NCCc2ccc(S(N)(=O)=O)cc2)c1C`: the “hERG current change (%, negative = inhibition) at 10uM” value was 11.4%. On to `O=C(CSc1nnc(-c2ccccn2)n1Cc1ccco1)c1ccccc1`, for which the “hERG current change (%, negative = inhibition) at 10uM” value was determined as -42.5%.
